Screening data deposited in PubChem BioAssay by National Center for Advancing Translational Sciences (NCATS).
Many of the other results were omitted from the sample, so hits are more common in it than they were.
KDM5B inh = Primary screen for KDM5B Histone Demethylases FDH-coupled qHTS; Lysine-specific demethylase 5B (Homo sapiens), Q9UGL1; Potency, µM (top dose mostly 57.7 µM), actives largely listed as inhibitors; AID 1347165, 2019; KDM5B demethylase, FDH-coupled NADH fluorescence (FDH is formaldehyde dehydrogenase); actives 2.6% (n = 220,000); active = well fitted inhibition curve with a large enough effect; note: 0% is about no effect; nearly all actives have a fitted effect of over 70% in size
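Inhibition is measured as reduced NADH fluorescence generation from FDH coupling to formaldehyde release. Truncated KDM5BΔAP at 200 nM final acts on H3K4me3 peptide (12.5 µM in substrate mix) in pH 7.5 HEPES buffer with Tween-20, 30 min, room temperature.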
* = called active by the depositor; i = inactive. Potency is the fitted concentration of half-maximal effect.

SMILES	KDM5B inh
COc1ccccc1N1CCN(Cc2ccc(=O)n(C)c2)CC1	i
Cn1ccc2ccc(C(=O)N3CCN(CCOc4ccccc4)CC3)cc21	28.2µM*
COc1ccccc1-c1nnc([C@H]2CCN(Cc3ncc[nH]3)C2)o1	39.8µM*
Cc1ccc(-c2nnc3ccc(N4CCCCC4)nn23)nc1	31.6µM*
O=C(O)COc1ccc(-c2nccc3c2C(=O)N(Cc2c[nH]c4ccccc24)CC(CNC(=O)Cc2ccccc2)O3)cc1 (centres undefined)	i
Cc1cccc(OCC2(CNC(=O)c3cc(C)nn3C)C[C@@H](O)[C@@H](O)C2)n1 (some centres undefined)	31.6µM*
CC(C)NS(=O)(=O)c1cccc(C(=O)N2CCCC2c2ccc3c(c2)OCCO3)c1 (centres undefined)	i
COC(=O)Cn1c(=O)c2c3c(sc2n(CC(=O)c2ccc(Cl)cc2)c1=O)CCC3	i
CCc1nc(-c2c3n(c(=O)n(Cc4ccc(OC)cc4)c2=O)CCCCC3)no1	i
c1cnn(-c2ccc(-c3n[nH]c(C4CCOCC4)n3)cc2)c1	i
O=C(COC(=O)Cc1n[nH]c(=O)c2ccccc12)NCC(=O)Nc1ccc(F)c(F)c1F	i
Cc1nc2n(c(=O)c1C)CN(CCN1CCOCC1)CN2c1ccc(Oc2ccccc2)cc1	i
CN1CCN(C(=O)CC[C@@H]2CNC(=O)[C@@H]3C[C@H](NC(=O)c4cccc(F)c4)CN23)CC1	i
O=C(C1CCCO1)N1CCc2[nH]nc(C(c3ccccc3)c3ccccc3)c2C1 (centres undefined)	i
CCCc1ccc(S(=O)(=O)NCC2CCCN2CC)cc1 (centres undefined)	i
COc1ccc(-c2nc(SC(C)C(=O)NC(C)(C)C)n[nH]2)c(OC)c1 (centres undefined)	i
COc1ccc(Cc2nc3nccc(-c4cccs4)n3n2)cc1	i
CCCNC(=O)c1ccc(Oc2nccnc2Sc2ccccc2)cc1	i
COc1ccccc1N=C1NN=C(c2ccc3c(c2)CC(C)N3S(C)(=O)=O)CS1 (centres undefined)	i
CCC(Sc1nnc2c(=O)n(-c3cccc(OC)c3)ccn12)C(=O)Nc1c(C)cccc1C (centres undefined)	i
Cc1ccc(C#N)c(N2CCC(c3nnc(Cn4cncn4)n3C)CC2)n1	28.2µM*
CCn1c(=O)[nH]c(=O)c2c(C(=O)O)cc(C3CC3)nc21	i
COCCOCCCNC(=O)c1ccc2nc(C)c(C)nc2c1	i
O=C(N[C@H]1CO[C@H]2[C@@H]1OC[C@@H]2Nc1nccc(-c2ccc(-c3ccccc3)cc2)n1)C1CC1	i
Cc1c(C(=O)O)cccc1-n1cccc1	i
SMILES	KDM5B inh
CN1CCC(NC(=O)Cc2c[nH]c3ncc(-c4ccccc4)cc23)CC1	35.5µM*
Cc1nc(N2CCCCC2)cc(N2CCN(C(=O)c3ccccc3C(F)(F)F)CC2)n1	i
CN1[C@@H](CCC(=O)N2CCc3ccccc32)CNC(=O)[C@@H]2[C@H]1CCN2Cc1ccc(S(C)(=O)=O)cc1	i
Cc1cc(Cl)ccc1-c1ccc(C=O)cc1	79.4µM*
Cc1ccccc1C(=O)NC(Nc1ccccc1)C(Cl)(Cl)Cl (centres undefined)	i
O=C1c2cccn2CC(CNS(=O)(=O)Cc2ccccc2)N1Cc1ccccc1 (centres undefined)	i
COc1ccc(-c2ccnc3nc(C4CC4)nn23)cc1	15.8µM*
O=C(CN1C(=O)NC2(CCOc3ccccc32)C1=O)NCCc1c[nH]c2ccccc12 (centres undefined)	i
O=C1CC2(CCN(S(=O)(=O)c3ccccc3)CC2)Oc2ccccc21	28.2µM*
COc1ccc(OC)c(CN2CCCn3nc(C)c(-c4ccnn4C(C)C)c32)c1	i
O=C(O)CCC(=O)N1Cc2[nH]cnc2C[C@H]1c1nc(-c2ccc(OC(F)(F)F)cc2)no1	i
COCCNC(=O)c1ccc(OC2CCN(Cc3cccc4c3OCO4)CC2)c(Cl)c1	i
CCc1nnc(C(=O)Nc2ccc(C(=O)N3CCOCC3)cc2)s1	i
CC(C)CCNC(=O)C1(C)Cn2nc(C(=O)NCCN3CCCCCC3)cc2C(=O)N1C (centres undefined)	i
COc1cccc(-c2cn3c(n2)N(C(=O)C2CCC2)CCC3)c1	i
Cc1ccc(S(=O)(=O)c2nnn3c2nc(N2CCCCC2)c2ccccc23)cc1C	i
COc1ccc2[nH]c(C(=O)N3CCCCCNC(=O)[C@@H]4CCC[C@@H]43)cc2c1	28.2µM*
O=C(CNC(=O)c1ccccc1)OCc1cc(=O)n2ccsc2n1	i
O=C(c1csc(N2CCN(c3ccccc3)CC2)n1)N1CCCCCC1	i
COc1ccccc1NC(=O)c1ccc(NC(=O)CC2Sc3ccccc3NC2=O)cc1 (centres undefined)	i
COc1cccc(/C=C2\Oc3cc(OS(C)(=O)=O)ccc3C2=O)c1OC	i
CC(NS(=O)(=O)Cc1ccc(F)cc1)c1cccnc1 (centres undefined)	i
O=C1[C@@H]2C[C@@H](CN2Cc2ccccn2)Oc2ccccc2N1Cc1ccccc1	i
COc1ccc(OC)c(NC(=O)c2cc(=O)c3ccc(C)cc3o2)c1	i
CC(C)c1ccc(OCc2nn3c(=O)c4ccccc4nc3s2)cc1	i
O=C(NCC1CCCOC1)c1cc(-c2ccncc2)nc2ccccc12 (centres undefined)	i
CNC(=O)c1ccn2cncc2c1	i
CC(=O)c1cccc(NC(=O)C2CC3CCCC(C2)C3=O)c1 (centres undefined)	i
